Laboratory results from PubChem BioAssay (NCATS).
“And” between values parts separate entries of the source, which are not always exact repeats. Identical values can stand only once. Records with an inconclusive call do not appear. The source made the active and inactive calls. The call rests on the fitted dose curve; in most records, active means well fitted inhibition curve with a large enough effect; inconclusive means small, poorly fitted or top-dose-only effect; inactive means flat fitted curve, though single readings scatter.

Assays:
ICS = assay: qHTS profiling for inhibitors of Plasmodium falciparum proliferation (AID 504749);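 further: 0% = DMSO vehicle and full inhibition = artemisinin control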; conditions: P. falciparum in erythrocytes, SYBR Green DNA, 72 h; series mostly up to 28.7 µM
Outline: (§1)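 Infected RBCs, 0.3% parasitemia/2.5% Hct final; cpd 72 h, 37 C, 5% CO2; lysis buffer with saponin/triton/SYBR Green I, o/n RT dark; FI 485/535; norm. to artemisinin (0.29 uM) and DMSO.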

JCK = assay: as above; conditions: P. falciparum in erythrocytes, SYBR Green DNA, 72 h; series mostly up to 28.7 µM
Outline: as §1

N140 = assay: as above; conditions: P. falciparum in erythrocytes, SYBR Green DNA, 72 h; series mostly up to 28.7 µM
Outline: as §1

P93_24 = assay: as above; conditions: P. falciparum in erythrocytes, SYBR Green DNA, 72 h; series mostly up to 28.7 µM
Outline: as §1

P94_40 = assay: as above; conditions: P. falciparum in erythrocytes, SYBR Green DNA, 72 h; series mostly up to 28.7 µM
Outline: as §1

PAD = assay: as above; conditions: P. falciparum in erythrocytes, SYBR Green DNA, 72 h; series mostly up to 28.7 µM
Outline: as §1

PC15 = assay: as above; conditions: P. falciparum in erythrocytes, SYBR Green DNA, 72 h; series mostly up to 28.7 µM
Outline: as §1

PC26 = assay: as above; conditions: P. falciparum in erythrocytes, SYBR Green DNA, 72 h; series mostly up to 28.7 µM
Outline: as §1

PC49 = assay: as above; conditions: P. falciparum in erythrocytes, SYBR Green DNA, 72 h; series mostly up to 28.7 µM
Outline: as §1

SC27B = assay: as above; conditions: P. falciparum in erythrocytes, SYBR Green DNA, 72 h; series mostly up to 28.7 µM
Outline: as §1

TAB109 = assay: as above; conditions: P. falciparum in erythrocytes, SYBR Green DNA, 72 h; series mostly up to 28.7 µM
Outline: as §1

TAB113 = assay: as above; conditions: P. falciparum in erythrocytes, SYBR Green DNA, 72 h; series mostly up to 28.7 µM
Outline: as §1

TAB165 = assay: as above; conditions: P. falciparum in erythrocytes, SYBR Green DNA, 72 h; series mostly up to 28.7 µM
Outline: as §1

KB-3-1 = assay: Cytotoxic Profiling of Annotated Libraries Using Quantitative High-Throughput Screening (AID 1296008); conditions: Five cell lines viability, CellTiter-Glo ATP luminescence, 48-72 h; max response: active compounds read low; further: on the % scale 0 is the no-effect control and ±100 the full control effect
Outline: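 Cytotoxicity was measured as CellTiter-Glo ATP luminescence, read after 10 min at room temperature. Compound treatment of the cells lasted 48 or 72 hr at 37 degrees Celsius in a qHTS format.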

W2 = assay: qHTS profiling for inhibitors of Plasmodium falciparum proliferation (AID 504749);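 further: 0% = DMSO vehicle and full inhibition = artemisinin control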; conditions: P. falciparum in erythrocytes, SYBR Green DNA, 72 h; series mostly up to 28.7 µM
Outline: as §1
Further: nearly all actives have a fitted effect of over 60% in size.

CCCCC
inactive: Potency (ICS) | Potency (JCK) | Potency (N140) | Potency (P93_24) | Potency (P94_40) | Potency (PAD) | Potency (PC15) | Potency (PC26) | Potency (PC49) | Potency (SC27B) | Potency (TAB109) | Potency (TAB113) | Potency (TAB165) | max response (KB-3-1) 7.19%

CC/C=C\C/C=C\C/C=C\C/C=C\C/C=C\CCCC(=O)O
inactive: Potency (ICS) | Potency (JCK) | Potency (N140) | Potency (P93_24) | Potency (P94_40) | Potency (PAD) | Potency (PC15) | Potency (PC26) | Potency (PC49) | Potency (SC27B) | Potency (TAB109) | Potency (TAB113) | Potency (TAB165) | max response (KB-3-1) -1.96%

S=C=Nc1ccc(N=C=S)cc1
inactive: Potency (ICS) | Potency (JCK) | Potency (N140) | Potency (P93_24) | Potency (P94_40) | Potency (PAD) | Potency (PC15) | Potency (PC26) | Potency (PC49) | Potency (SC27B) | Potency (TAB109) | Potency (TAB113) | Potency (TAB165) | max response (KB-3-1) -15.9%

c1ccc2c(c1)OCC(CN1CCCCC1)O2 (stereo unspecified)
inactive: Potency (ICS) | Potency (JCK) | Potency (N140) | Potency (P93_24) | Potency (P94_40) | Potency (PAD) | Potency (PC15) | Potency (PC26) | Potency (PC49) | Potency (SC27B) | Potency (TAB109) | Potency (TAB113) | Potency (TAB165) | max response (KB-3-1) -16%

CCN(CC)C(=S)S
inactive: Potency (ICS) | Potency (JCK) | Potency (N140) | Potency (P93_24) | Potency (P94_40) | Potency (PAD) | Potency (PC15) | Potency (PC26) | Potency (PC49) | Potency (SC27B) | Potency (TAB109) | Potency (TAB113) | Potency (TAB165) | max response (KB-3-1) 3.72%

CCCCCCCCCCCC(=O)N(CCO)CCO
inactive: Potency (ICS) | Potency (JCK) | Potency (N140) | Potency (P93_24) | Potency (P94_40) | Potency (PAD) | Potency (PC15) | Potency (PC26) | Potency (PC49) | Potency (SC27B) | Potency (TAB109) | Potency (TAB113) | Potency (TAB165) | Potency (W2) | max response (KB-3-1) -11.5%

C=CC(C)(O)CC/C=C(\C)CCC=C(C)C (stereo unspecified)
inactive: Potency (ICS) | Potency (JCK) | Potency (N140) | Potency (P93_24) | Potency (P94_40) | Potency (PAD) | Potency (PC15) | Potency (PC26) | Potency (PC49) | Potency (SC27B) | Potency (TAB109) | Potency (TAB113) | Potency (TAB165) | max response (KB-3-1) 0.0537%

O=C(O)c1ccc(NC(=O)[C@H](Cc2ccc(O)cc2)NC(=O)c2ccccc2)cc1
inactive: Potency (ICS) | Potency (JCK) | Potency (N140) | Potency (P93_24) | Potency (P94_40) | Potency (PAD) | Potency (PC15) | Potency (PC26) | Potency (PC49) | Potency (SC27B) | Potency (TAB109) | Potency (TAB113) | Potency (TAB165) | max response (KB-3-1) 7.82%

CCCCCCCCCC(=O)NO
inactive: Potency (ICS) | Potency (JCK) | Potency (N140) | Potency (P93_24) | Potency (P94_40) | Potency (PAD) | Potency (PC15) | Potency (PC26) | Potency (PC49) | Potency (SC27B) | Potency (TAB109) | Potency (TAB113) | Potency (TAB165) | max response (KB-3-1) -3.47% and -15%

OC1OC[C@@H](O)[C@H](O)[C@@H]1O (stereo partly specified)
inactive: Potency (ICS) | Potency (JCK) | Potency (N140) | Potency (P93_24) | Potency (P94_40) | Potency (PAD) | Potency (PC15) | Potency (PC26) | Potency (PC49) | Potency (SC27B) | Potency (TAB109) | Potency (TAB113) | Potency (TAB165) | Potency (W2) | max response (KB-3-1) 12.5%

Cc1ccccn1
inactive: Potency (ICS) | Potency (JCK) | Potency (N140) | Potency (P93_24) | Potency (P94_40) | Potency (PAD) | Potency (PC15) | Potency (PC26) | Potency (PC49) | Potency (SC27B) | Potency (TAB109) | Potency (TAB113) | Potency (TAB165) | Potency (W2) | max response (KB-3-1) -6.48%

CN(Cc1ccccc1)Cc1ccccc1
inactive: Potency (ICS) | Potency (JCK) | Potency (N140) | Potency (P93_24) | Potency (P94_40) | Potency (PAD) | Potency (PC15) | Potency (PC26) | Potency (PC49) | Potency (SC27B) | Potency (TAB109) | Potency (TAB113) | Potency (TAB165) | max response (KB-3-1) 19.7%

CN(CCO)CC(O)Cn1cnc2c1c(=O)n(C)c(=O)n2C (stereo unspecified) (tested in a mixture with another compound)
inactive: Potency (ICS) | Potency (JCK) | Potency (N140) | Potency (P93_24) | Potency (P94_40) | Potency (PAD) | Potency (PC15) | Potency (PC26) | Potency (PC49) | Potency (SC27B) | Potency (TAB109) | Potency (TAB113) | Potency (TAB165) | Potency (W2) | max response (KB-3-1) -4.03%
